Data: ChEMBL document CHEMBL4513141, “CO-ADD screening of NIH (USA) - Clinical Collection” (2021)
Entries with a potency or affinity are not part of this list.

Assays:
[1] = test system: Staphylococcus aureus; details: Concentration 20 uM; ASSAY_TEST Inhibition of Bacterial Growth; detection method Absorption (OD600); MEDIA CAMHB; plate type 384well; NBS; CORNING #3640; time 18 hr
[2] = test system: Escherichia coli; details: Concentration 20 uM; ASSAY_TEST Inhibition of Bacterial Growth; detection method Absorption (OD600); MEDIA CAMHB; plate type 384well; NBS; CORNING #3640; time 18 hr

Compound | Inhibition [1] | Inhibition [2]
CNCC(O)c1ccc(O)c(O)c1 (stereo unspecified) [RACEPINEPHRINE] | 9.77% | 2.6%
NCC(=O)CCC(=O)O [AMINOLEVULINIC ACID] | 8.53% | 5.31%
NC(CO)(CO)CO.O=C(c1ccccc1)c1ccc2n1CCC2C(=O)O (stereo unspecified) [KETOROLAC TROMETHAMINE] | 4.45% | -3.99%
Cn1ccnc1S [METHIMAZOLE] | 17.02% | 5.86%
C[C@H](N[C@@H](CCc1ccccc1)C(=O)O)C(=O)N1CCC[C@H]1C(=O)O [ENALAPRILAT ANHYDROUS] | -5.3% | 7.09%
CCN1CC(CCN2CCOCC2)C(c2ccccc2)(c2ccccc2)C1=O.Cl (stereo unspecified) | -18.77% | 2.66%
COc1ccc(/C=C/C(=O)Nc2ccccc2C(=O)O)cc1OC | 8.38% | -3.33%
NC(=O)N1c2ccccc2C=Cc2ccccc21 [CARBAMAZEPINE] | 10.71% | -3.33%
Cl.O.O=C(c1ccc(F)cc1)C1CCN(CCn2c(=S)[nH]c3ccccc3c2=O)CC1 | 2.33% | 1.4%
O=C(O)c1cccnc1 [NIACIN] | 1.53% | -3.09%
Cc1cccc(Nc2ccncc2S(=O)(=O)NC(=O)NC(C)C)c1 [TORSEMIDE] | 4.19% | 6.8%
COc1cc(C)nc(-n2nc(C)cc2OC)n1 [EPIRIZOLE] | 7.75% | -0.13%
CS(=O)(=O)OCCCCOS(C)(=O)=O [BUSULFAN] | 14.7% | 10.16%
